PubChem BioAssay (NCI)
About 79,000 compounds went through this panel and 15% of them were active in at least one assay; those are over-represented in the sample as a whole. Activity calls are given as the source filed them. No stated cut-off is given here; in the data, active means growth inhibition above about 70%; inactive means the rest.

Assays:
[1] = NCI Yeast Anticancer Drug Screen. Data for the rad52 strain (AID 147);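 further: 0% = growth of vehicle-treated control cultures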; details: S. cerevisiae rad52 mutant growth inhibition, stronger effect = higher value
In short: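 The repair-mutant yeast strain was incubated with compounds, then growth was read and inhibition derived relative to vehicle.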

[2] = NCI Yeast Anticancer Drug Screen. Data for the wt1 strain (AID 149);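 further: 0% = growth of vehicle-treated wt1 cultures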; details: S. cerevisiae wt1 strain (SPY 50644) growth inhibition, stronger effect = higher value
In short: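 The wt1 strain was treated with compounds, and growth was compared with vehicle-treated cultures to give inhibition.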

[3] = NCI Yeast Anticancer Drug Screen. Data for the rad50EPP+ strain (AID 151);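 further: 0% = growth of vehicle-treated control cultures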; details: S. cerevisiae rad50 mutant strain, stronger effect = higher value
In short: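 Vehicle-normalised growth inhibition; rad50EPP+ yeast strain, altered in DNA damage repair, compound-treated.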

[4] = NCI Yeast Anticancer Drug Screen. Data for the mgt1 strain (AID 153); details: S. cerevisiae mgt1 mutant growth inhibition, stronger effect = higher value
In short: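 Vehicle-normalized growth inhibition is determined in mgt1 yeast, a strain selected for a defined alteration in DNA repair or cell cycle control.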

[5] = NCI Yeast Anticancer Drug Screen. Data for the rad50 strain (AID 155);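 further: 0% = growth of vehicle-only cultures of the same strain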; details: S. cerevisiae rad50 strain growth inhibition, stronger effect = higher value
In short: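 Cells are treated with compound, grown, and their growth is then scored against vehicle-only cultures of the same repair-deficient yeast strain.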

[6] = NCI Yeast Anticancer Drug Screen. Data for the mec2-1 strain (AID 157); details: S. cerevisiae mec2-1 strain, stronger effect = higher value
In short: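 Mutant yeast (mec2-1) grown with compound; growth inhibition relative to vehicle control reported.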

[7] = NCI Yeast Anticancer Drug Screen. Data for the rad14 strain (AID 159);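 further: 0% = growth of vehicle-treated control cultures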; details: S. cerevisiae rad14 strain growth inhibition, stronger effect = higher value
In short: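 Readout: yeast growth inhibition, referenced to vehicle-only cultures. Strain bears a defined alteration in DNA damage repair.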

[8] = NCI Yeast Anticancer Drug Screen. Data for the sgs1 mgt1 strain (AID 161);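 further: 0% = growth of cultures given vehicle only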; details: S. cerevisiae sgs1 mgt1 strain, stronger effect = higher value
In short: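 Compounds are added to genetically altered yeast, and growth is compared with cultures given vehicle alone to give percent inhibition.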

[9] = NCI Yeast Anticancer Drug Screen. Data for the CLN2oe strain (AID 163);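 further: 0% = growth of vehicle-only control cultures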; details: S. cerevisiae CLN2oe strain, stronger effect = higher value
In short: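 Compounds are applied to yeast harbouring a defined cell-cycle control change; reduced growth compared with vehicle-treated controls gives the value.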

[10] = NCI Yeast Anticancer Drug Screen. Data for the cln2 rad14 strain (AID 165);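 further: 0% = growth equal to vehicle treated cultures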; details: S. cerevisiae cln2 rad14 strain, stronger effect = higher value
In short: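 Readout is yeast growth inhibition versus vehicle-treated controls, using a strain with cln2 and rad14 alterations exposed to compound.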

[11] = NCI Yeast Anticancer Drug Screen. Data for the bub3 strain (AID 167); details: S. cerevisiae bub3 mutant strain, stronger effect = higher value
In short: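 Part of a panel of yeast mutants defective in DNA damage repair or cell cycle regulation. Each strain is grown with compound, and inhibition is calculated relative to solvent-treated cultures.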

[12] = NCI Yeast Anticancer Drug Screen. Data for the wt2 strain (AID 169);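 further: 0% = growth of vehicle-treated yeast cultures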; details: S. cerevisiae wt2 strain growth inhibition, stronger effect = higher value
In short: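 Against vehicle-treated controls, the growth of yeast exposed to each compound was compared, and the inhibition was recorded.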

[13] = NCI Yeast Anticancer Drug Screen. Data for the mlh1 strain (AID 171);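 further: 0% = growth of vehicle-treated control cultures of the same strain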; details: S. cerevisiae mlh1 strain growth inhibition, stronger effect = higher value
In short: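 Measured: yeast growth. Reference: vehicle-treated controls. Organism: strain with a defined alteration affecting DNA damage repair or cell cycle control, treated with compound.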

[14] = NCI Yeast Anticancer Drug Screen. Data for the sgs1 strain (AID 173);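 further: 0% = growth of vehicle-only control cultures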; details: S. cerevisiae sgs1 mutant, stronger effect = higher value
In short: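 Each compound was added to cultures of the altered yeast strain. Growth was recorded, and inhibition was derived by comparison with vehicle controls.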

[15] = NCI Yeast Anticancer Drug Screen. Data for the mlh1 rad18 strain (AID 175); details: S. cerevisiae mlh1 rad18 strain growth inhibition, stronger effect = higher value
In short: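 Genetically defined yeast (DNA repair-deficient) exposed to compounds; growth inhibition determined relative to vehicle.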

[16] = NCI Yeast Anticancer Drug Screen. Data for the rad18 strain (AID 177); details: S. cerevisiae rad18 mutant growth inhibition, stronger effect = higher value
In short: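 Vehicle-treated cultures served as the baseline for scoring compound-induced growth inhibition in DNA-repair-mutant yeast.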

[17] = at 5.0 µM (retest, dose inferred, filed as 0.5)
[18] = at 50.0 µM (retest, dose inferred, filed as 5.0)

Measured: growth inhibition

S=c1[nH]c2cc3ccccc3cc2[nH]1
active: [5]; [18] 86% | [5]; at 50.0 µM 71.2% | [11]; [18] 83% | [15]; [18] 78%
inactive: [1]; at 1.2 µM -42% | [1]; at 3.7 µM -46% | [1]; at 11.0 µM -37% | [1]; at 33.0 µM -31% | [1]; at 100.0 µM -19% | [2]; at 1.2 µM -24% | [2]; at 3.7 µM -6% | [2]; at 11.0 µM 6% | [2]; at 33.0 µM 3% | [2]; at 100.0 µM 2% | [3]; at 1.2 µM -12% | [3]; at 3.7 µM 3% | [3]; at 11.0 µM -4% | [3]; at 33.0 µM 14% | [3]; at 100.0 µM 38% | [4]; at 1.2 µM -36% | [4]; at 3.7 µM -7% | [4]; at 11.0 µM -15% | [4]; at 33.0 µM 6% | [4]; at 100.0 µM 16% | [5]; at 1.2 µM -25% | [5]; at 3.7 µM -25% | [5]; [17] 5% | [5]; at 11.0 µM -11% | [5]; at 33.0 µM 3% | [5]; at 100.0 µM 17% | [6]; at 1.2 µM -25% | [6]; at 3.7 µM -13% | [6]; [17] -3% | [6]; at 11.0 µM -8% | [6]; at 33.0 µM 1% | [6]; [18] 17% | [6]; at 50.0 µM 45.6% | [6]; at 100.0 µM 24% | [7]; at 1.2 µM -14% | [7]; at 3.7 µM -11% | [7]; at 11.0 µM -7% | [7]; at 33.0 µM -10% | [7]; at 100.0 µM 1% | [8]; [17] -5% | [8]; [18] 15% | [8]; at 50.0 µM 68.8% | [9]; at 1.2 µM -13% | [9]; at 3.7 µM -18% | [9]; at 11.0 µM -3% | [9]; at 33.0 µM -7% | [9]; at 100.0 µM 18% | [10]; [17] 34% | [10]; [18] 57% | [10]; at 50.0 µM 43.6% | [11]; at 1.2 µM -7% | [11]; at 3.7 µM 15% | [11]; [17] -4% | [11]; at 11.0 µM -9% | [11]; at 33.0 µM 7% | [11]; at 50.0 µM 68.9% | [11]; at 100.0 µM 40% | [12]; at 1.2 µM -55% | [12]; at 3.7 µM -50% | [12]; at 11.0 µM -46% | [12]; at 33.0 µM -19% | [12]; at 100.0 µM -3% | [13]; at 1.2 µM -13% | [13]; at 3.7 µM -7% | [13]; at 11.0 µM -4% | [13]; at 33.0 µM 14% | [13]; at 100.0 µM 34% | [14]; at 1.2 µM -27% | [14]; at 3.7 µM -8% | [14]; at 11.0 µM -4% | [14]; at 33.0 µM 20% | [14]; at 100.0 µM 25% | [15]; [17] 9% | [15]; at 50.0 µM 67.6% | [16]; at 1.2 µM -9% | [16]; at 3.7 µM 2% | [16]; at 11.0 µM 11% | [16]; at 33.0 µM 18% | [16]; at 100.0 µM 17%

CCCC(O)C1CC(C(C)C)CCC1C (stereo unspecified)
active: [2]; at 100.0 µM 75% | [3]; at 100.0 µM 98% | [4]; at 100.0 µM 96% | [6]; at 50.0 µM 75.5% | [6]; at 100.0 µM 96% | [7]; at 100.0 µM 99% | [10]; at 50.0 µM 92% | [11]; at 50.0 µM 92.3% | [11]; at 100.0 µM 98% | [12]; at 100.0 µM 74% | [13]; at 100.0 µM 95% | [14]; at 100.0 µM 94% | [16]; at 100.0 µM 92%
inactive: [1]; at 1.2 µM 0% | [1]; at 3.7 µM 1% | [1]; at 11.0 µM 2% | [1]; at 33.0 µM 7% | [1]; at 100.0 µM 43% | [2]; at 1.2 µM -1% | [2]; at 3.7 µM 0% | [2]; at 11.0 µM -1% | [2]; at 33.0 µM 3% | [3]; at 1.2 µM -3% | [3]; at 3.7 µM -2% | [3]; at 11.0 µM 7% | [3]; at 33.0 µM 47% | [4]; at 1.2 µM -2% | [4]; at 3.7 µM 0% | [4]; at 11.0 µM -1% | [4]; at 33.0 µM 5% | [5]; at 1.2 µM 0% | [5]; at 3.7 µM -46% | [5]; [17] 0% | [5]; at 11.0 µM 25% | [5]; at 33.0 µM 6% | [5]; [18] 5% | [5]; at 50.0 µM 31.4% | [5]; at 100.0 µM 64% | [6]; at 1.2 µM 0% | [6]; at 3.7 µM 3% | [6]; [17] 0% | [6]; at 11.0 µM 5% | [6]; at 33.0 µM 9% | [6]; [18] 52% | [7]; at 1.2 µM -1% | [7]; at 3.7 µM 0% | [7]; at 11.0 µM 4% | [7]; at 33.0 µM 17% | [8]; [17] -11% | [8]; [18] 33% | [8]; at 50.0 µM 24.8% | [9]; at 1.2 µM -3% | [9]; at 3.7 µM -3% | [9]; at 11.0 µM 5% | [9]; at 33.0 µM 4% | [9]; at 100.0 µM 12% | [10]; [17] 4% | [10]; [18] 44% | [11]; at 1.2 µM -3% | [11]; at 3.7 µM -2% | [11]; [17] -2% | [11]; at 11.0 µM -3% | [11]; at 33.0 µM 1% | [11]; [18] 10% | [12]; at 1.2 µM -1% | [12]; at 3.7 µM 6% | [12]; at 11.0 µM 0% | [12]; at 33.0 µM 4% | [13]; at 1.2 µM -2% | [13]; at 3.7 µM 0% | [13]; at 11.0 µM 3% | [13]; at 33.0 µM 9% | [14]; at 1.2 µM -2% | [14]; at 3.7 µM -1% | [14]; at 11.0 µM 4% | [14]; at 33.0 µM 15% | [15]; [17] -1% | [15]; [18] 11% | [15]; at 50.0 µM 55.9% | [16]; at 1.2 µM 0% | [16]; at 3.7 µM 1% | [16]; at 11.0 µM 2% | [16]; at 33.0 µM 9%
